TDP1 inh: inhibitors of human tyrosyl-DNA phosphodiesterase TDP1; AID 485290; recombinant TDP1, AlphaScreen DNA substrate cleavage; Potency, µM (top dose mostly 130 µM), without a hit: at the highest dose activity change, negative = inhibition, hits mostly inhibitors; hit rate 0.28% among 350,000; further: potency means the concentration at half of the fitted maximal effect; on the % scale 0 is the no-effect control and ±100 the full control effect; nearly all actives have a fitted effect of over 40% in size
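Tdp1 1 nM final; 15 min RT w/ cpd; substrate 15 nM, 5 min; beads 10 ug/ml, 10 min; AlphaScreen read. Neg ctrl: no enzyme.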
PI4K2A inh: blocks human PI4K2A kinase activity. purified PI4K2A, ADP-Glo luminescence, 1 h; hits give low values. activity change, negative = inhibition, % at 76.9 µM. hit rate 0.13% among 420,000; in the data active means activity change below about -50%; inconclusive means mostly about -30% to -49%;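 further: -100% = wells without enzyme as full effect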
Target sequence (Q9BTU6 whole entry, looked up): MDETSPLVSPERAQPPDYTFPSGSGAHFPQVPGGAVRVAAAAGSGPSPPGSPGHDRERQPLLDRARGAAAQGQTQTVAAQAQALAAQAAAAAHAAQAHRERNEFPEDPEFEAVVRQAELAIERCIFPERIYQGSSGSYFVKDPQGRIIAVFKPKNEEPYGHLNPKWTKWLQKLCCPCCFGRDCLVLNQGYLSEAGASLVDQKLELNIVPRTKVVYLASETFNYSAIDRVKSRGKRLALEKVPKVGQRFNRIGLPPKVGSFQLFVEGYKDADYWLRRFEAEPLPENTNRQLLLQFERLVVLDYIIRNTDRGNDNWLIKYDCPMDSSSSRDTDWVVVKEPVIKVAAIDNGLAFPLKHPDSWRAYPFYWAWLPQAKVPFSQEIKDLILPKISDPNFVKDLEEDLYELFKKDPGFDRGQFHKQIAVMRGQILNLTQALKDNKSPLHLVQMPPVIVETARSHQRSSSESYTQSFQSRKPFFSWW
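PI4K2A activity was measured by ADP-Glo luminescence: enzyme (4 ug/mL stock) and phosphatidylinositol (1.2 mM stock) in Tris pH 7.5/MgCl2/EGTA/Triton X-100 buffer were reacted with ATP (300 microM stock) for one hour at ambient temperature.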
FEN1 inhibitor: inhibitors of human flap endonuclease 1 | P39748 | Recombinant FEN1 flap cleavage, fluorescence, 15 min | Potency, µM (top dose mostly 114 µM), inactives show at the highest dose activity change, negative = inhibition, most hits filed as inhibitors | hit rate 0.35% among 390,000 | AID 588795; further: potency means the concentration at half of the fitted maximal effect; on the % scale 0 is the no-effect control and ±100 the full control effect; nearly all actives have a fitted effect of over 65% in size
Target sequence (P39748 whole entry, looked up): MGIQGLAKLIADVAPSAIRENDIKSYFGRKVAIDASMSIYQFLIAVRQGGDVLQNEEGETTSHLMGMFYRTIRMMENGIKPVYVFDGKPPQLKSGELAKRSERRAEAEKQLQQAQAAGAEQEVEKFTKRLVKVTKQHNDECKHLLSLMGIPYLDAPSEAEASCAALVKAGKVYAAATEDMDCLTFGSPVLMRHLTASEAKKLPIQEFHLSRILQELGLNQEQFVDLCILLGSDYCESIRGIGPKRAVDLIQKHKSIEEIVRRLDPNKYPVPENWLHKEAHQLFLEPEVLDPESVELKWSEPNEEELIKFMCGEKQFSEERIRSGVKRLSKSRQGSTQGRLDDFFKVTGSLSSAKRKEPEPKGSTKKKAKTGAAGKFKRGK
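Read-out was taken twice, immediately and after 15 min, following addition of 50 nM substrate to 10 nM FEN1 that had sat with test compound for 15 min at room temperature. Curves came from a four-parameter Hill model.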
APE1 inh-1: blocks human APE1 abasic DNA cleavage; P27695; Potency, µM (doses to about 65.8 µM), for inactives: top-dose activity change, negative = inhibition, most hits filed as inhibitors; recombinant APE1, TAMRA/BHQ-2 abasic DNA cleavage fluorescence; hit rate 0.35% among 350,000; AID 2517;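 further: potency means the concentration at half of the fitted maximal effect; plate controls were vehicle for no effect and reference inhibitor for full effect; nearly all actives have a fitted effect of over 55% in size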
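APE1 at 0.75 nM preincubated 15 min at room temperature with compound. Reaction then started with 50 nM double-stranded THF-abasic substrate labelled with TAMRA/BHQ-2, and 525/598 nm fluorescence read kinetically. Activity taken as third-minus-first read difference, normalized to DMSO and NSC13755 controls.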
PGK inhibitor: T. brucei PGK inhibition | PGK/GAPDH coupled, Kinase-Glo luminescence, 60 min | Potency, µM (doses to about 57.5 µM), for the others: top-dose activity change, negative = inhibition, most hits filed as inhibitors | hit rate 0.043% among 380,000 | AID 602233; further: potency means the concentration at half of the fitted maximal effect; on the % scale 0 is the no-effect control and ±100 the full control effect; nearly all actives have a fitted effect of over 60% in size
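Recombinant glycosomal PGK reaction used 1,3-bisphosphoglycerate generated in-well by GAPDH (100nM final) in 100mM TEA pH 7.6, 5mM MgCl2, 0.01% Tween-20. After 60 minutes at room temperature, ATP was read by Kinase-Glo Plus luminescence end-point.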
Tb PFK inh-1: T. brucei PFK enzyme inhibition. O15648. T. brucei PFK, ADP-Glo luminescence. Potency, µM (series often up to 57.5 µM), for the others: at the top dose activity, negative = inhibition, hits mostly inhibitors. hit rate 0.17% among 330,000. AID 485367;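 further: potency means the concentration at half of the fitted maximal effect; 0% = uninhibited 1x PFK enzyme wells and -100% = no-enzyme wells; nearly all actives have a fitted effect of over 60% in size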
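Activity is normalized to no-enzyme wells (full inhibition) and 1.25 nM enzyme wells (no inhibition). Reaction: 0.5 mM F6P, 0.1 mM ATP, 45 min RT, ADP-Glo luminescence; concentration-response curves fitted and classed by quality.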
DNA dye displace: displaces fluorescent dye from DNA, flagging APE1 artifacts; Potency, µM (series often up to 28.5 µM), for inactives: at the top dose activity change, negative = inhibition, actives largely listed as inhibitors; shares compounds with APE1 inh-1; DNA fluorescent dye displacement counterscreen, fluorescence; AID 2564; hit rate 7% among 480;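 further: loss of thiazole orange fluorescence as the dye is displaced from duplex DNA; potency means the concentration at half of the fitted maximal effect; 0% = ThO with dsDNA and no compound and -100% = ThO without dsDNA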
Endo IV inh: counter-screen for APE1 inhibitors: inhibitors of E. coli endonuclease IV | shares compounds with APE1 inh-1 | E. coli Endo IV, fluorogenic AP-site DNA cleavage | Potency, µM (doses to about 27.1 µM), without a hit: top-dose activity change, negative = inhibition, hits mostly inhibitors | hit rate 4% among 560 | AID 2565;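 further: potency means the concentration at half of the fitted maximal effect; plate controls were uninhibited enzyme wells for no effect and no enzyme buffer wells for full effect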
APE1 inh-2: confirmation of inhibitors of human APE1 endonuclease. shares compounds with APE1 inh-1. purified APE1, fluorogenic abasic-site DNA cleavage. Potency, µM (doses to about 57.1 µM), without a hit: at the top dose activity change, negative = inhibition, most hits filed as inhibitors. hit rate 44% among 750. AID 2572; further: potency means the concentration at half of the fitted maximal effect; on the % scale 0 is the no-effect control and ±100 the full control effect; nearly all actives have a fitted effect of over 30% in size
APE1 FP: APE1 (human) DNA binding inhibition, fluorescence polarization. shares compounds with APE1 inh-1. APE1 binding to TAMRA-labelled double-stranded DNA, fluorescence polarization displacement. Potency, µM (doses to about 28.5 µM), without a hit: top-dose activity, negative = inhibition, hits mostly inhibitors. hit rate 7% among 480. AID 2573; further: potency means the concentration at half of the fitted maximal effect; on the % scale 0 is the no-effect control and ±100 the full control effect
Tb PFK KinaseGlo: inhibits T. brucei PFK measured by ATP depletion; shares compounds with Tb PFK inh-1; Tb PFK enzyme, ATP depletion, Kinase-Glo Plus luminescence; Potency, µM (highest dose often 57.5 µM), for inactives: at the top dose inhibition; hit rate 47% among 1,100; AID 504636; calls by dose curve; further: potency means the concentration at half of the fitted maximal effect; nearly all actives have a fitted effect of over 60% in size
Tb PFK inh-2: validation of T. brucei phosphofructokinase inhibitors. shares compounds with Tb PFK inh-1. purified T. brucei PFK, ADP-Glo luminescence, 45 min. Potency, µM (top dose mostly 57.5 µM), for the others: at the highest dose activity change, negative = inhibition, usual class: inhibitors. hit rate 41% among 1,100. AID 504637;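 further: potency means the concentration at half of the fitted maximal effect; plate controls were full PFK enzyme control for no effect and no enzyme control for full effect; nearly all actives have a fitted effect of over 60% in size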
* hit, by the source's call; i = inactive; u = inconclusive; x = no result shown; [ ] = another dose, or the depositor's remark. The list is not random: actives were taken first. Their share in the collection is about 0.8%. Unless noted, the call rests on the fitted dose curve; in most records, active means well fitted curve in the direction sought with a large enough effect; inconclusive means small, poorly fitted or top-dose-only effect, or another doubt; inactive means no such curve, though single readings can be large; an effect the other way counts as inactive or inconclusive.

SMILES	TDP1 inh	PI4K2A inh	FEN1 inhibitor	APE1 inh-1	PGK inhibitor	Tb PFK inh-1	DNA dye displace	Endo IV inh	APE1 inh-2	APE1 FP	others
COc1ccc2c3c1O[C@H]1[C@@H](O)C=C[C@H]4[C@@H](C2)NCC[C@@]341	x	x	x	-3%	x	x	x	x	x	x
CCc1nnc(NS(=O)(=O)c2ccc(NC(=S)NC(=O)/C=C/c3ccc(OC)cc3)cc2)s1	1%	4	50µM*	2%	u	u	x	x	x	x	Tb PFK KinaseGlo=u;Tb PFK inh-2=u
O=c1[nH]c2cc(Cl)ccc2n1C1CCNCC1	x	-1	x	x	x	x	x	x	x	x
CCOC(=O)C1CCN(/C=C2/C(=O)NC(=O)N(Cc3ccco3)C2=O)CC1	40µM*	1	-35%	14µM*	u	u	5%	21%	3.2µM*	u	Tb PFK KinaseGlo=u;Tb PFK inh-2=u
CC/C(CC(c1ccccc1)c1c(O)c2ccccc2oc1=O)=N\NC(N)=S (configuration not stated)	-13%	-4	-4%	25µM*	i	-20%	x	x	x	x
O=c1[nH]c(=S)n(Cc2ccco2)c(O)c1C=NCc1cccs1	-5%	-57*	-12%	u	-3%	u	-9%	11%	-11%[24.4 µM]	-4%	Tb PFK KinaseGlo=u;Tb PFK inh-2=-13%
Cc1cccc(NC(=O)N2CCCC2)c1	-5%	5	-2%	u	x	2%	x	x	x	x
OC1(c2ccc(Cl)cc2)CCN(Cc2c[nH]c3ccccc23)CC1	8%[56.1 µM]	2	-7%	2%	i	x	x	x	x	x
C/C=C\C=C/C(=O)Nc1cccc(C2=NOC3(C2)C[C@@H](C(N)=O)N(C(=O)/C=C/C=C\C)C3)c1 (some centres not stated)	20µM*	u	50µM*	35µM*	u	5.4µM*	x	x	u	x	Tb PFK KinaseGlo=u;Tb PFK inh-2=u
CCOC(=O)C1(c2ccccc2)CCN(CC(=O)Nc2ccc(C)cc2)CC1	x	-7	-17%	2%	-2%	-4%	x	x	x	x
O=c1cc(-c2ccccc2)oc2cc(O)c(O)c(O)c12	-3%	-4	35µM*	5.6µM*	-14%	7.6µM*	1µM*	186%[57.1 µM]	0.63µM*	18%[57.1 µM]	Tb PFK KinaseGlo=2.7µM*;Tb PFK inh-2=5.4µM*
CN1CCN2c3ccc(N)cc3CC3(C(=O)NC(=O)NC3=O)C2C1 (configuration not stated)	45µM*	-7	4%	u	-1%	u	x	x	u	x
C=C(C)C(=O)Nc1cccc(C2=NOC3(C2)C[C@H](C(N)=O)N(C(=O)COc2ccc(Cl)cc2)C3)c1 (some centres not stated)	11µM*	0	-20%	u	u	u	x	x	u	x	Tb PFK KinaseGlo=0.54µM*;Tb PFK inh-2=0.67µM*
CC(=O)OC1CC[C@@]2(C)C(=CC[C@H]3[C@@H]4CC[C@H](C(C)=O)[C@@]4(C)CC[C@@H]32)C1 (some centres not stated)	26%	x	x	-1%	x	x	x	x	x	x
COc1ccc(C(CNC(=O)Cc2ccc(Cl)c(Cl)c2)N(C)C)cc1 (configuration not stated)	0%	-10	1%	8%	5%	-11%	x	x	x	x
CCN1CCN(c2ccc(NC(=O)C(C)C)cc2Cl)CC1	0%	2	-4%	-5%	-2%	0%	x	x	x	x
COc1cc(/C=C(\C#N)C(=O)c2ccc(O)c(O)c2)cc(I)c1O	6%[56.1 µM]	-4	3.5µM*	6µM*	u	1.7µM*	x	-16%[57.1 µM]	u	x	Tb PFK KinaseGlo=6%;Tb PFK inh-2=-17%
Cc1cc(/C=C2\C(=O)NC(=O)N(Cc3ccccc3Cl)C2=O)c(C)n1-c1ccc(C(=O)O)cc1	22µM*	4	-25%	11µM*	u	-20%	-12%	-3%	13µM*	u
CS(=O)(=O)N1Cc2ccccc2CC1C(=O)OCC(=O)Nc1ccc2ccccc2c1 (configuration not stated)	-5%	-15	-9%	u	-4%	u	u	u	u	u	Tb PFK KinaseGlo=u;Tb PFK inh-2=-23%
Oc1ccc(-c2cn3c(n2)SCC3)cc1O	x	-5	u	1.6µM*	u	u	3%	95%	13µM*	-5%	Tb PFK KinaseGlo=2.4µM*;Tb PFK inh-2=4.8µM*
CCOc1ccc(-c2nc3ccc(-c4nc5ccc(N6CCN(C)CC6)cc5[nH]4)cc3[nH]2)cc1	27%	x	x	13%	x	x	x	x	x	x
Cn1ccnc1	-9%[56.1 µM]	-4	u	u	x	x	x	x	x	x
O=C(O)CCNC(=O)c1ccc(NC(=O)Cc2ccc(Cl)cc2)cc1	0%	-3	1%	-2%	-8%	u	x	x	x	x	Tb PFK KinaseGlo=u;Tb PFK inh-2=u
ClCCN(CCCl)c1ccc(C=Nc2ccc(/C=C/c3ccncc3)cc2)cc1	x	x	-7%	x	x	x	x	x	x	x
O=C(O[C@@H]1OC2COC(=O)c3cc(O)c(O)c(O)c3-c3c(cc(O)c(O)c3O)C(=O)O[C@@H]([C@H]1O)[C@@H]2O)c1cc(O)c(O)c(O)c1	-4%	u	0.71µM*	0.071µM*	-82%	2.1µM*	-7%	111%	0.05µM*	u	Tb PFK KinaseGlo=0.067µM*;Tb PFK inh-2=0.085µM*
CC(=O)Oc1c2c(c(CC=C(C)C)c3c1C(=O)C1=CC4CC5C(C)(C)OC(C/C=C(\C)C(=O)O)(C4=O)[C@]15O3)OC(C)(CCC=C(C)C)C=C2 (some centres not stated)	9%	x	x	-1%	x	x	x	x	x	x
CN1C(=O)NC(=O)/C(=C\C=C\c2ccccc2[N+](=O)[O-])C1=O	3%	-10	u	5%	-6%	u	x	x	x	x	Tb PFK KinaseGlo=2%;Tb PFK inh-2=u
